KB-3-1 cytotox – qHTS assay for MDR1-selective chemotherapeutics: Primary screen using the parental adenocarcinoma cell KB-3-1. KB-3-1 viability, CellTiter-Glo ATP luminescence, 72 h. Potency, µM (series often up to 46.1 µM), usual class: cytotoxic. 1.4% of 400,000 active; note: potency is the fitted concentration of half-maximal effect; % is set by controls: 0 for no effect and ±100 for the full control effect; nearly all actives have a fitted effect of over 60% in size
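Screening of KB-3-1 cells (DMEM, 10% FBS, phenol-red free) ran from lowest to highest compound concentration; after 72 h at 37 °C viability was read luminescently and curves fitted.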
D3 ag – qHTS of D3 Dopamine Receptor Agonist: qHTS. AID 652048, 2013. D3R DiscoveRx beta-arrestin cells, luminescence, 90 min. 0.58% of 410,000 active. max activation, %. D(3) dopamine receptor (Homo sapiens), P35462; in the data active = max activation above about 30%; note: 0% is about no effect
Target sequence (P35462 whole entry, looked up): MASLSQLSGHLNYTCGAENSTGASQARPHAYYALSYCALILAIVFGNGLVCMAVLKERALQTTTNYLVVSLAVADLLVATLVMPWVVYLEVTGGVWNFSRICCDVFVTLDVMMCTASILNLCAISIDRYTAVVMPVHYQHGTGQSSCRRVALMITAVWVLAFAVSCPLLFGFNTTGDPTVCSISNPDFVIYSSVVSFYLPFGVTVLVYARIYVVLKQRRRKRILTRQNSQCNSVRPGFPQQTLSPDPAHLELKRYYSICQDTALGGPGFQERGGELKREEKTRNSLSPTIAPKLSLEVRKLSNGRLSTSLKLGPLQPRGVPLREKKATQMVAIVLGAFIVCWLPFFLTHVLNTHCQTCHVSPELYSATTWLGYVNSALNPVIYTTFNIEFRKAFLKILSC
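Agonist-mode cell screen: cells plated at 1500/well and incubated overnight at 37 °C, then exposed to library compounds for 90 min at 37 °C. Detection reagent was added for 30–60 min at room temperature, and luminescence was read.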
D3 antag – qHTS of D3 Dopamine Receptor Antagonist: qHTS; 2.5% of 360,000 active; AID 652054, 2013; max response, negative = inhibition, %; D3R cells, DiscoveRx beta-arrestin luminescence, antagonist mode; stronger effect = lower value; D(3) dopamine receptor (Homo sapiens), P35462; in the data active = max response below about -50%; inconclusive = no clear call, values can overlap the other calls; note: % is set by controls: 0 for no effect and ±100 for the full control effect
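Cells expressing the human receptor were seeded at 1500 cells/well, incubated overnight at 37 degrees C in 5% CO2, then exposed to library compounds with dopamine controls for 90 minutes at 37 degrees C before luminescent detection.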
KB-V1 cytotox – qHTS assay for MDR1-selective chemotherapeutics: Primary screen using the drug-selected MDR subline cells KB-V1; 3.4% of 400,000 active; KB-V1 MDR cells viability, CellTiter-Glo, 72 h; Potency, µM (top dose mostly 46.1 µM), hits mostly cytotoxic; note: potency is the fitted concentration of half-maximal effect; % is set by controls: 0 for no effect and ±100 for the full control effect; nearly all actives have a fitted effect of over 60% in size
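Potencies derive from concentration-effect curves fitted to normalized luminescence (CellTiter-Glo) of KB-V1 cells treated for 72 h at 37 degrees C in phenol-red-free DMEM containing 10% FBS.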
MCF10A rereplic – A quantitative high throughput screen for small molecules that induce DNA re-replication in MCF 10a normal breast cells | MCF 10A DNA re-replication, Hoechst nuclear intensity, 48 h | Potency, µM (series often up to 46.1 µM), without a hit: at the highest dose activity, positive = re-replication, most hits filed as activators | 2.9% of 350,000 active; note: potency is the fitted concentration of half-maximal effect; % of control where 0% means no effect; nearly all actives have a fitted effect of over 50% in size
SW480 rereplic – A quantitative high throughput screen for small molecules that induce DNA re-replication in SW480 colon adenocarcinoma cells; SW480 DNA re-replication, Hoechst DNA content imaging, 48 h; Potency, µM (top dose mostly 46.1 µM), inactives show at the top dose re-replication activation, actives largely listed as activators; 1.8% of 340,000 active; AID 624297, 2012; note: potency is the fitted concentration of half-maximal effect; % of control where 0% means no effect; nearly all actives have a fitted effect of over 55% in size
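250 cells/well; 23 nL cpd via pin tool; 48 hr, 37 C, 5% CO2; Hoechst 40 min; imager read of total nuclear intensity, ex 405/em 500-530 nm.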
* marks the source's active call; other numbers are inactive results; i = inactive; ? = inconclusive; . = not tested or not shown; ! = a repeat was not active; [ ] = another dose, or the depositor's remark. Compounds with a hit are over-represented: about 8.9% of the library has one in this group of screens. Unless noted, calls come from the whole dose curve; as a rule, active = well fitted curve in the direction sought with a large enough effect; inconclusive = small, poorly fitted or top-dose-only effect, or another doubt; inactive = no such curve, though single readings can be large; an effect the other way counts as inactive or inconclusive.

SMILES | KB-3-1 cytotox | D3 ag | D3 antag | KB-V1 cytotox | MCF10A rereplic | SW480 rereplic
C#C[C@]1(O)CC[C@H]2[C@@H]3CCc4cc(O)ccc4[C@H]3CC[C@@]21C | ? | 13 | 28 | 16µM* | 18µM* | ?
O=C(Nc1ccc(N2CCOCC2)c(Cl)c1)c1ccc(F)cc1 | i | -5 | 19 | 15µM* | ? | -7%
Cc1ncc(CO)c2c1Oc1nc(-c3ccccc3)nc(SCC(=O)Nc3cccc(O)c3)c1C2 | ? | -1 | 13 | i | 16µM* | ?
CCN1C(=O)[C@H]2[C@@H](c3ccc(-c4cccc(Cl)c4)cc3)N[C@@](CC(C)C)(C(=O)OC)[C@H]2C1=O | ? | 21 | ? | ? | -9% | 3%
C=CCOc1c(CNc2ccc(S(N)(=O)=O)cc2)cccc1OC | i | -3 | 6 | i | -10% | -18%
C[C@@H](CN1CC(=O)NC(=O)C1)N1CC(=O)NC(=O)C1 | . | -21 | . | . | . | .
COc1cc(-c2csc(N3CCOCC3)n2)cc(OC)c1OC | i | -13 | 10 | i | -4% | -2%
CCOC(=O)c1ccc(N2CCN(c3cc(C)ccc3C)CC2)c(N)c1 | i | 17 | 12 | i | 18µM* | ?
Cc1ccc(OCCCCNC2CCCC(C)C2C)c(C)c1 (configuration not stated) | 23µM* | -13 | -21 | 21µM* | ? | ?
Clc1ccccc1-c1nc(Nc2ccccc2)nc2ccc(Br)cc12 | i | 7 | . | i | . | .
COc1ccc(C(=O)N[C@H](C(=O)NCCCn2nc(C)cc2C)C(C)C)cc1 | i | -3 | -22 | 15µM* | 1% | 1%
Nc1c(C(=O)Nc2ccccc2F)sc2nc3c(cc12)CCCCCC3 | 13µM* | -3 | . | 6.5µM* | . | .
O=C(NC(c1ccc2c(c1)OCO2)c1ccccn1)C1CCN(CCOc2ccccc2)CC1 (configuration not stated) | i | 8 | -72* | i | . | .
CC(=O)Nc1nonc1-c1nnc(SCC(=O)Nc2ccccc2)n1-c1ccccc1 | i | -1 | . | i | . | .
CCOC(=O)c1cc(-c2ccccc2)n(-c2cccc(C(=O)Nc3cccc(C)c3)c2)c1C | . | -16 | . | . | . | .
CCOC(=O)N/N=C/c1c(C)nn(-c2cccc(C(F)(F)F)c2)c1Cl | 2.1µM* | -1 | 8 | 2.6µM* | 2.6µM* | 5.8µM*
COc1ccccc1OCC(=O)NCCCn1ccnc1 | i | -3 | 1 | i | 4% | 32%
Cc1cccc(NC(=O)Cc2nc(-c3c[nH]c(C(=O)N4CCCC4)c3)cs2)c1 | i | 52* | 46 | ? | 21% | 5%
CCc1ccccc1N(CC(=O)NCc1ccco1)C(=O)c1snc(C(N)=O)c1N | i | -9 | -55* | i | ? | -1%
CNC(=S)N/N=C/c1cccc(OCc2ccccc2F)c1 | ? | 13 | 0 | ? | 16% | -5%
O=C1/C(=N\S(=O)(=O)c2cccs2)C([n+]2ccc(CCCc3ccccc3)cc2)=C([O-])c2ccccc21 | i | 5 | 7 | ? | 11% | ?
Cc1cc(C(=O)N/N=C2\CC(=O)CC(C)(C)C2)c(C)n1-c1ccccc1 | i | -12 | -15 | ? | 21µM* | 7%
CC[N+](CC)(CC)CCOC(=O)C(C1CCCC1)C1CCCC1 | . | 1 | . | . | . | .
CCc1nc2ccc(C(=O)NCCCN3CCCC3=O)cn2c1N(CC)C(C)=O | i | -5 | -56* | i | . | .
Cc1ccc(NC(=O)CC(C)S(=O)(=O)c2ccc3c(c2)NC(=O)CO3)cc1Cl (configuration not stated) | i | 12 | . | i | . | .
SMILES | KB-3-1 cytotox | D3 ag | D3 antag | KB-V1 cytotox | MCF10A rereplic | SW480 rereplic
Cc1cc(NC(=O)c2ccc(-c3ccc(F)c(Cl)c3)o2)no1 | i | 2 | 13 | i | ? | -36%
O=c1[nH]c(SCc2ccccc2Cl)nc2c1CCC2 | i | 18 | 58 | i | 18% | -3%
CCN(CC)S(=O)(=O)c1ccc2c(c1)N(CC(=O)NCCCN1CCN(c3cc(C)ccc3C)CC1)C(=O)CO2 | i | -20 | . | ? | . | .
CCN(CC)C(=O)CSc1nnc([C@H](Cc2c[nH]c3ccccc23)NC(=O)OC(C)(C)C)o1 | i | 1 | 31 | 15µM* | 0% | 1%
COc1ccc(C2=NOC(COc3ccc4c(C)cc(=O)oc4c3)C2)c(OC)c1 (configuration not stated) | 5.8µM* | -6 | 2 | 15µM* | 26µM* | 12µM*
CCOC(=O)C(Cc1nc(OCc2ccccc2)cc(OCc2ccccc2)n1)=NO | 21µM* | 7 | 0 | 13µM* | 21µM* | 12%
Cc1ncc(CN2CCC(C(=O)Nc3ccc(-n4cccn4)cc3)CC2)s1 | . | 1 | 1 | . | 3% | -4%
O=C(Nc1ccc(Cc2nc3ccccc3s2)cc1)c1ccncc1 | 16µM* | -10 | 9 | 7.3µM* | ? | 0%
COc1ccccc1-c1ccc2c(c1)C(C)(Cc1cc(Cl)ccc1C(F)(F)F)C(=O)N2 (configuration not stated) | ? | 3 | 0 | 21µM* | . | .
CC1(C)Cc2ccccc2C(N/N=C/c2ccc([N+](=O)[O-])cc2)=N1 | i | -1 | 4 | i | -13% | -26%
Cn1c(=O)c2c(nc3n(-c4ccc(O)cc4)c(-c4ccc(Br)cc4)cn23)n(C)c1=O | i | -1 | . | i | . | .
CC(=O)c1ccc(NC(=O)C(C)Nc2ccc(Cl)cc2)cc1 (configuration not stated) | i | -12 | -56* | i | 11% | -4%[1.84 µM]
CCc1ccccc1NC(=O)CCc1c(C)nc2cc(-c3ccccc3)nn2c1C | i | 3 | . | i | . | .
CC1Cc2ccccc2N1C(=O)CSc1ccccc1 (configuration not stated) | i | -6 | 18 | 16µM* | -3% | -8%
CCN1CCN(C(C(=O)NC2CCCCC2)c2ccc(Cl)cc2)CC1 (configuration not stated) | i | -9 | -60* | i | -4% | -1%
CC1CC(C)CN(C(=O)CSc2ncnc3sccc23)C1 (configuration not stated) | i | -15 | 2 | 21µM* | 12% | -5%
COc1cccc(C2c3[nH]c4ccccc4c3C[C@H]3C(=O)N(C4CCN(Cc5ccccc5)CC4)CC(=O)N23)c1 (some centres not stated) | ? | -16 | ? | ? | 17% | ?
Cn1c(-c2ccc(Br)o2)nc2ccccc21 | 26µM*! | -13 | -5 | ? | -3% | 5%
COc1cc(-c2noc(C)c2/C=C/c2ccc(N)cc2)cc(OC)c1OC | 0.26µM*! | -20 | -6 | 0.58µM*! | ? | ?

High-throughput results from PubChem.
